Laboratory results as given in PubChem BioAssay AID602392 (National Center for Advancing Translational Sciences (NCATS), 2012).
“And” between values parts separate entries of the source, which are not always exact repeats. Identical values can stand only once. The source made the active and inactive calls. The call rests on the fitted dose curve.

Each compound was assayed against 4'-phosphopantetheinyl transferase Sfp (Bacillus subtilis (strain 168)) (UniProt P39135) (assay: qHTS Assay for Inhibitors of Bacillus subtilis Sfp phosphopantetheinyl transferase (PPTase): Label Free Assay for SAR). Conditions: purified Sfp with carrier protein, gel densitometry, 30 min.
Description: The covalent attachment of a phosphopantetheinyl (4'-PP) arm to a variety of synthases and other proteins is a key posttranslational protein modification. The 4'-PP is installed on the proteins post-translationally from coenzyme A (CoA) on a conserved serine residue by action of phosphopantetheinyl transferase (PPTase) enzymes. Phosphopantetheinylation is essential for synthase activity, and removal of the PPTase gene precludes natural product synthesis in microorganisms, or in the case of fatty acid biosynthesis, renders the organism unviable. PPTase enzymes belong to a distinct structural superfamily. Within bacteria, these enzymes are grouped into two classes based upon primary structure, the AcpS-Type and Sfp-Type PPTases.
Sfp-type PPTases, corresponding to an activator of surfactin production in Bacillus subtilis, are responsible for modifying type I polyketide and nonribosomal peptide synthases of prokaryotes. Sfp-type PPTases are responsible for the activation of a variety of pathogen-associated virulence factors. Among these compounds are toxins such as mycolactone from Mycobacterium ulcerans, siderophores such as vibriobactin from Vibrio cholerae or mycobactin from Mycobacterium tuberculosis, as well as the mycolic acids which form the waxy cell wall of Mycobacteria. The biosyntheses of these natural products are considered attractive targets for drug design.
In search of small molecule Sfp-PPTase inhibitors, a fluorescence quenching assay was developed for detection of Bacillus subtilis Sfp-PPTase enzymatic activity in a miniaturized high-throughput format. The consensus ybbr acceptor peptide […] was N-terminally labeled with Black Hole Quencher-2 (BHQ-2) and used in combination with rhodamine-labeled coenzyme A as a co-substrate.
This project seeks to identify inhibitors of Sfp phosphopantetheinyl transferase. The primary and secondary screens both utilized a rhodamine-modified CoA substrate. This experiment sought to confirm compound activity in a biochemical assay using the natural nucleotide substrate in conjunction with a whole-protein acceptor. We employed polyacrylamide gel electrophoresis in the presence of modest urea concentrations to achieve a conformationally sensitive separation of the apo- and holo- states of the acyl carrier protein (ACP) from E. coli [Rock, 1981, Cronan 1982]. Under conditions of limiting Sfp concentrations, quantitative determinations of enzyme activity can be made from images of the gels after treatment with an appropriately sensitive protein stain.
NIH Chemical Genomics Center [NCGC]
NIH Molecular Libraries Probe Centers Network [MLPCN]
Assay Submitter (PI): Michale Burkart, University of California, San Diego
Preparation of apo-ACP substrate.
A derivative of the AcpP locus from E. coli K12 containing a C-terminal fusion to a hexahistidine tag is expressed and purified from E.coli BL21(DE3) following standard procedures, (27) providing a mixture of the apo- and holo- forms of ACP in a ratio 3:2; as judged by UREA-PAGE. The resulting mixture (10 mg/ml) is reduced overnight in PBS buffer containing 10 mM DTT, and excess reducing agent removed by passage over a PD6 desalting column (Bio-Rad Laboratories, Hercules, CA). The sample is immediately pooled with an equal volume of activated thiol sepharose 4B (cat #17-0640-01, GE Healthcare, Piscataway, NJ) prepared according to the manufacturers recommendations; and the slurry agitated gently overnight at 4 deg C. The slurry was decanted into a disposable chromatography column and washed with 3 volumes of PBS. The filtrate and washes were pooled, concentrated, and the process iterated once to provide a solution of ACP that was >98% apo-form as judged by conformationally sensitive UREA-PAGE.
Label-free gel assay for phosphopantetheinylation.
Test compound (0.5 ul) dissolved in DMSO was added to 1.33 X enzyme solution (15 ul) containing 66 nM Sfp, 66 mM HEPES*Na pH 7.6, 13.3 mM MgCl2, 0.0133% NP40, and 1.33 mg/ml BSA. […]
With `COc1ccc(N2CCN(C(=S)Nc3cc(C)ccn3)CC2)cc1` the Potency was 83.3 µM (active). In the case of `Cc1ccnc(NC(=S)N2CCN(c3ccc(Br)cc3)CC2)c1`, the Potency is reported as 83.3 µM (active). For `CCOC(=O)c1c(-c2ccc(C)o2)csc1NC(=O)CSc1nnnn1-c1ccccc1`, the Potency was 27.8 µM (active). `Cc1ccnc(NC(=S)N2CCN(c3cccc(C(F)(F)F)c3)CC2)c1` was tested, and the Potency was 83.3 µM (active) and 3.09 µM (active). `S=C(Nc1ccccn1)c1ccccn1` was tested, and the outcome was “inactive”. In the case of `CC(C)(C)Cc1nnc(NC(=O)CSc2ccccc2)s1`, the outcome is reported as “inactive”. `O=C(Nc1nnc(COc2ccc(Cl)cc2)s1)c1ccco1` was tested, and the Potency was 9.26 µM (active). In the case of `C(=C1\Nn2c(COc3ccccc3)nnc2S1)/c1ccccc1`, the Potency is reported as 27.8 µM (active). In the case of `CN(C)c1ccc(C(=S)N2CCN(Cc3ccccc3)CC2)cc1`, the Potency is reported as 27.8 µM (active). With `O=C(Nc1nnc(COc2ccc(Cl)cc2)s1)c1cccs1` the Potency was 250 µM (active). For `CCOC(=O)c1cc(-c2ccccc2)sc1NC(=O)c1ccc(OC)cc1`, the outcome was “inactive”. `CCc1c(C)sc(NC(=O)C2CCCCC2C(=O)O)c1C(N)=O` (configuration not stated) was tested, and the outcome was “inactive”.
